# MEKK2mut PB1 HTS: signal of MEK5 binding to mutant human MEKK2 PB1 domain; bead flow cytometry, Alexa488-MEK5 binding to MEKK2 mutant; percent response, % at 10 µM; 290,000 compounds, 0.35% hits; in the data active = percent response above about 24%, passing the limit was not always enough
# UBC13 polyUb: inhibitors of human UBC13 polyubiquitin chain formation; P61088; TR-FRET; inhibition, % at 20 µM; 330,000 compounds, 0.47% hits; in the data active = inhibition above about 45%, passing the limit was not always enough
# ATG4B inh: inhibitors of human ATG4B cysteine protease | Q9Y4P1 | ATG4B cleavage of LC3-PLA2, NBD-HPC fluorescence, 1 h | inhibition, % at 8.33 µM | 340,000 compounds, 0.51% hits; in the data active = inhibition above about 40%
# MEKK2wt PB1 HTS: raises or lowers MEK5 binding to wildtype human MEKK2 PB1 domain | Q9Y2U5 | bead flow cytometry, Alexa488-MEK5 binding to MEKK2 WT; actives lie on both sides | binding response (% of control), % at 10 µM | 290,000 compounds, 1.1% hits; in the data active = binding response below about 67% or above about 130%
# MEKK3 PB1 HTS: modulators (inhibitors or enhancers) of MEK5 binding to human MEKK3 PB1 domain. Q99759. bead-based flow cytometry, Alexa488-MEK5 binding to MEKK3; actives lie on both sides; 0 = blocked by unlabeled MEK5, 100 = vehicle. binding response (% of control), % at 10 µM. 290,000 compounds, 1.4% hits. AID 1529;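 active = binding response more than 3 SD above or below the average of its plate-row segment, actives on both sides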;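 note: Alexa488 bead fluorescence after subtracting the streptavidin-only scavenger bead signal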
# PREPL inh: inhibits the human prolyl oligopeptidase-like enzyme; recombinant PREPL, fluorescence polarization activity-based probe; inhibition, % at 5.96 µM; AID 2751; 320,000 compounds, 0.68% hits;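 note: 0% = enzyme with DMSO and 100% = wells lacking enzyme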
# Target sequence (Q4J6C6 whole entry, looked up): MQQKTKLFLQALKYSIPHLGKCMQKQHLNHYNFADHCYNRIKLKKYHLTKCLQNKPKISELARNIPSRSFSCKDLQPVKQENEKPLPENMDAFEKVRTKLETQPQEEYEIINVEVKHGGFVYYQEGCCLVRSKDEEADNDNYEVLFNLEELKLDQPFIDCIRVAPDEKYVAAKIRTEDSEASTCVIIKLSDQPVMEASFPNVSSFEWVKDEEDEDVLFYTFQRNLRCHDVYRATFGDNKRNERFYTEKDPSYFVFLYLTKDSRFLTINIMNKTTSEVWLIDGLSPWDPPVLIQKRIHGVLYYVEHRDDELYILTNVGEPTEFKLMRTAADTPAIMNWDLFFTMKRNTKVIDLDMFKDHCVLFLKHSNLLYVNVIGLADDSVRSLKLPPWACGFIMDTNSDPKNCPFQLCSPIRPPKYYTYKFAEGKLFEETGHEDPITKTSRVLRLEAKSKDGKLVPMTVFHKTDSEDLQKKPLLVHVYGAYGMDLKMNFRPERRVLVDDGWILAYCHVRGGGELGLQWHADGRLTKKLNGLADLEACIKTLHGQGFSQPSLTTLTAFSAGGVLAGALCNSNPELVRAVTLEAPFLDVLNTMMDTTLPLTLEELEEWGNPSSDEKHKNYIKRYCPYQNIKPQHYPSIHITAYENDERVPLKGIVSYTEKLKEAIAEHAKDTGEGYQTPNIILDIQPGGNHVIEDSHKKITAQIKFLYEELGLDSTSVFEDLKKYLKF
# MEKK2wt confirm: raises or lowers MEK5 binding to wildtype human MEKK2, retest | bead flow cytometry, Alexa488-MEK5 binding to MEKK2 WT; actives lie on both sides | binding response (% of control), % at 10 µM | AID 1892 | shares compounds with MEKK3 PB1 HTS | 5,900 compounds, 2.4% hits; in the data active = binding response below about 16% or above about 210%; inactive = in between
# MEKK2mut-MEK5: signal of MEK5 binding to mutant human MEKK2, retest; shares compounds with MEKK3 PB1 HTS; bead flow cytometry, Alexa488-MEK5 binding to MEKK2 mutant; percent response, % at 10 µM; 5,900 compounds, 2% hits; AID 1893; in the data active = percent response mostly above about 71%, no sharp cut-off; inactive = mostly below about 38%;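 note: higher means compound restores mutant binding toward wildtype level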
# MEKK3-MEK5 inh: confirmation of inhibitors of MEK5 binding to human MEKK3 | shares compounds with MEKK3 PB1 HTS | bead flow cytometry, Alexa488-MEK5 binding to MEKK3; active compounds read low | binding response (% of control), % at 10 µM | 5,900 compounds, 1.8% hits | AID 1894;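 active = binding response below 72% of control, or above a set upper limit, though filed actives all read lower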;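 note: 100% = DMSO only wells and 0% = binding blocked by excess unlabeled MEK5; lower values mean stronger disruption of MEK5 binding to MEKK3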
# PREPL inh cf: human PREPL inhibition, confirmation; 2,000 compounds, 67% hits; inhibition, % at 5.96 µM; shares compounds with PREPL inh; recombinant PREPL, fluorescence polarization activity probe;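 note: 0% = protein with DMSO and 100% = wells lacking protein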
# Casp3 counter: counter-screen for UBC13 inhibitors: human caspase-3 inhibition | shares compounds with UBC13 polyUb | Recombinant caspase-3, Caspase-Glo 3/7 luminescence, 60 min | inhibition, % at 20 µM | 1,400 compounds, 4% hits;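 active = mean inhibition across replicates above about 26%, limit read from the data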;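 note: plate controls were DMSO with caspase-3 for no effect and DMSO wells lacking enzyme for full effect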
# UBC13 conf: confirmation of human UBC13 polyubiquitin inhibitors | shares compounds with UBC13 polyUb | UBC13 polyubiquitination, TR-FRET, biochemical | inhibition, % at 10 µM | 1,400 compounds, 68% hits | AID 488859; in the data active = inhibition above about 45%
# Numbers without * were called inactive; · = no result given; [ ] = another dose, or the depositor's remark. Hits are enriched below; roughly 3.1% of the tested compounds scored in any of these assays. Cut-off read from the data, not from the text of the source, unless noted: active = inhibition above about 43%; inactive = the rest.
SMILES,MEKK2mut PB1 HTS,UBC13 polyUb,ATG4B inh,MEKK2wt PB1 HTS,MEKK3 PB1 HTS,PREPL inh,MEKK2wt confirm,MEKK2mut-MEK5,MEKK3-MEK5 inh,Casp3 counter,UBC13 conf,others
CCCCOc1ccc(Cl)cc1Nc1nc(NCCO)nc(N2CCCC2)n1,9,60*,-11,141*,110,7,112,3,99,-4,19,
CNC[C@@H](Cc1ccccc1)NC[C@@H](CC1CCCCC1)NCCCc1ccccc1,44*,93*,8,244*,115,14,163,37,99,-2,76*,
Cc1ccc(-c2nc(Nc3cccc(C)c3)sc2CC(=O)O)cc1,7,2,-19,97,105,19,·,·,·,·,·,
CNC[C@@H](CC1CCCCC1)NC[C@H](CC(C)C)NCCc1cccc(C(F)(F)F)c1,33*,92*,2,234*,109,10,159,36,107,-1,80*,
CC1CN(C(=O)COC(=O)[C@@H](NC(=O)c2ccccc2Cl)C(C)C)CC(C)O1 (stereo not given in full),·,5,-6,·,·,6,·,·,·,·,·,
OCCN1CCN(CCCN2c3ccccc3Sc3ccc(C(F)(F)F)cc32)CC1,19,87*,-6,175*,114,21,132,17,108,-2,92*,
CN(C)CCCN(C(=O)c1ccc(S(=O)(=O)N2CCCC2)cc1)c1nc2ccc(Br)cc2s1,30*,70*,-10,181*,104,8,234*,112*,127,-6,97*,
CCOc1ccccc1NC(=O)CSc1nc2ccccc2c(=O)n1CC1CCCO1 (stereo not given),-3,12,-8,97,98,-14,·,·,·,·,·,
CCCCCCNC(=O)N[C@@H](C(=O)NCCC[C@H]1CN2C(=NC[C@@H]2Cc2ccccc2)N1CCc1cccc(OC)c1)C(C)C,46*,57*,-16,201*,109,34,169,49,104,2,61*,
CCN1CCN(Cc2ccc(NC(=O)c3cc(NC(=O)c4cc(-c5ccc(OC)cc5)n[nH]4)cc(OC)c3)cc2C(F)(F)F)CC1,167*,61*,-29,167*,125*,-10,312*,173*,117,2,44,
O=C(Nc1ccc(Cc2ccncc2)cc1)c1ccc([N+](=O)[O-])o1,0,-8,-3,106,105,6,·,·,·,·,·,
C=CCNC(=S)N1CCN(c2cc3c(cc2F)c(=O)c(C(=O)O)cn3CC)CC1,2,12,-3,99,100,-16,·,·,·,·,·,
COc1ccccc1C(CNC(=O)c1ccc(S(=O)(=O)N2CCCCC2)cc1)N(C)C (stereo not given),·,1,-8,·,·,6,·,·,·,·,·,
Cc1nc2sccn2c(=O)c1CCN1CCC(=C(c2ccc(F)cc2)c2ccc(F)cc2)CC1,12,45*,-1,146*,86,2,136,20,107,-1,22,
COc1cccc(-c2nn(C)c3sc(C(=O)NCCCN(C)Cc4ccccc4)cc23)c1,22,53*,-19,147*,106,-48,146,46,105,-3,59*,
C#CCOCCOCCOCCNc1nc(N2CCN(C(=O)[C@H]([C@@H](C)CC)n3cc([C@@H](N)CC(C)C)nn3)CC2)nc(N2CCN(C(=O)[C@H](Cc3ccc(O)cc3)n3cc([C@@H](N)C(C)CC)nn3)CC2)n1 (stereo not given in full),21,57*,-6,156*,106,-4,129,15,103,0,51*,
CCc1ccc2nc(N(CCCN(C)C)C(=O)c3ccc(S(=O)(=O)N4CCc5ccccc5C4)cc3)sc2c1,28*,87*,5,176*,106,-8,197,60,96,-1,114*,
COc1cc2nc(Nc3ccc(C)c(Cl)c3)nc(N)c2cc1OC,50*,111*,15,181*,105,72*,198,65,105,25*,121*,PREPL inh cf=66*
CCOc1ncccc1C(=O)Nc1ccc(C)c(S(=O)(=O)N2CCCCCC2)c1,·,11,-2,·,·,-6,·,·,·,·,·,
Cc1ccc(C(=O)N/C(=C\c2ccc(-c3ccc(Cl)cc3)o2)C(=O)NCCCN(C)C)cc1,1,47*,14,130,43*[inhibitor],10,168,38,104,-3,70*,
CSCCC(=O)NC1CCCN(CCc2ccccc2)C1 (stereo not given),2,-8,-3,104,102,-8,·,·,·,·,·,
CCCc1cc(=O)[nH]c(SCC(=O)Nc2nc(-c3ccccc3)cs2)n1,-3,2,4,99,108,-19,·,·,·,·,·,
C#CCOCCOCCOCCNc1nc(N2CCN(C(=O)[C@H]([C@@H](C)CC)n3cc([C@@H](N)Cc4ccc(O)cc4)nn3)CC2)nc(N2CCN(C(=O)[C@H](Cc3ccc(O)cc3)n3cc([C@@H](N)C(C)CC)nn3)CC2)n1 (stereo not given in full),58*,64*,-21,191*,109,23,140,12,106,1,57*,
O=C(C[n+]1ccc(CCSc2ccc(F)cc2)cc1)c1ccccc1,249*,72*,8,61*,93,53*,149,27,101,0,124*,PREPL inh cf=44*
COc1ccc(NC2CCCN(C(=O)CCN3Cc4ccccc4C3=O)C2)cc1 (stereo not given),2,3,-5,107,102,11,·,·,·,·,·,
CCN(CC(=O)Nc1c(F)cccc1F)C(=O)c1cc(C)oc1C,·,0,5,·,·,14,·,·,·,·,·,
O=C(CSC(=S)N1CCCC1)N(Cc1nnc(-c2ccccc2Cl)o1)C1CC1,·,-5,-10,·,·,7,·,·,·,·,·,
C[C@@H](O)C1NC(=O)[C@H](CCCCN)NC(=O)c2cc([N+](=O)[O-])cc(F)c2NCCCC[C@@H](C(N)=O)NC1=O (stereo not given in full),14,96*,-4,141*,108,20,143,22,102,0,101*,

# Assay outcomes: PubChem, several laboratories
